# Data taken from PubChem BioAssay AID504546 (Broad Institute, 2011).
# Results filed as inconclusive are left out. Activity calls are given as the source filed them.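 How the source made its calls: active means every repeat run fits a falling-signal curve with half-maximal potency within ten times top tested dose; inconclusive means runs disagree, or flat moderate drop, or poor fit; inactive means every run inactive, including signal moving upward.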
# Experiment: ADP-Glo luciferase signal interference – biochemical, luminescence, cherry-picked samples, set 2, artefact control for CDK5 inhibitor project, dose response (AID 504546)
row,SMILES,outcome
1,NC(=O)c1c(Br)n(C2OC(CO)C(O)C2O)c2ncnc(N)c12 (stereo not drawn),inactive
2,O=C1Nc2ccccc2/C1=C/c1cnc[nH]1,inactive
3,NC(=O)c1cn(C2OC(CO)C(O)C2O)c2ncnc(N)c12 (stereo not drawn),inactive
4,N#Cc1cn(C2OC(CO)C(O)C2O)c2ncnc(N)c12 (stereo not drawn),inactive
5,COc1cc2c(ccc3c4cc(OC)c(OC)cc4c[n+](C)c23)cc1O,inactive
6,Nc1ncnc2c1ccn2[C@@H]1O[C@H](CO)[C@@H](O)[C@H]1O,inactive
7,Nc1ccc(CC2=NCCN2)cc1,inactive
8,N#Cc1c(Br)n(C2OC(CO)C(O)C2O)c2ncnc(N)c12 (stereo not drawn),inactive
